Experimental data from the supplement of paper PMC8975748.
Counter-ions that a name gives are not always drawn.

test system: Saccharomyces cerevisiae BY4741 SeMeCo community; assay: z-score of subpopulation abundance vs DMSO median, subpopulation auxotrophic for HLM; higher = larger share of this subpopulation than in DMSO controls; details: 10 µM; 24 h; SM minimal medium; subpopulation (auxotrophy): HLM
Description: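 Fluorescent four-plasmid SeMeCo (self-establishing metabolically cooperating S. cerevisiae BY4741 community; plasmids pH-mRuby2, pL-mWasabi, pU-eCFP, pM-TagRFP657) was grown 24 h in minimal SM medium with each Selleck FDA-approved drug at 10 µM in 384-well plates. Cells were fixed and imaged by high-content confocal microscopy. For each auxotrophic subpopulation (and the prototroph), a z-score gives the deviation from the DMSO vehicle-control population median.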

SMILES	z-score of subpopulation abundance
CN1CC(=O)N2[C@H](c3ccc4c(c3)OCO4)c3[nH]c4ccccc4c3C[C@@H]2C1=O [Tadalafil]	1.64
O=C(O)CCCCCCCC(=O)O [Azelaic acid]	-0.07
CC(NCCC(c1ccccc1)c1ccccc1)c1ccccc1 (stereo not given) [Fendiline hydrochloride]	-0.59
CO[C@@H]1[C@@H](OC(N)=O)[C@@H](O)[C@H](Oc2ccc3c(O)c(NC(=O)c4ccc(O)c(CC=C(C)C)c4)c(=O)oc3c2C)OC1(C)C [Novobiocin Sodium]	0.81
O=C1CN(/N=C/c2ccc([N+](=O)[O-])o2)C(=O)N1 [Nitrofurantoin]	-0.2
COc1cc(/C=C/C(=O)N2CCN(CC(=O)N3CCCC3)CC2)cc(OC)c1OC [Cinepazide maleate]	-0.01
C#C[C@]1(O)CC[C@H]2[C@@H]3CCc4cc(OC)ccc4[C@H]3CC[C@@]21C [Mestranol]	-0.48
CO[C@H]1C[C@@H]2CC[C@@H](C)[C@@](O)(O2)C(=O)C(=O)N2CCCC[C@H]2C(=O)O[C@H]([C@H](C)C[C@@H]2CC[C@@H](OP(C)(C)=O)[C@H](OC)C2)CC(=O)[C@H](C)/C=C(\C)[C@@H](O)[C@@H](OC)C(=O)[C@H](C)C[C@H](C)/C=C/C=C/C=C/1C [Ridaforolimus (Deforolimus, MK-8669)]	16.1
CC(=O)[C@H]1CC[C@H]2[C@@H]3CCC4=CC(=O)CC[C@]4(C)[C@H]3CC[C@]12C [Progesterone]	-0.24
Nc1nc2ccc(OC(F)(F)F)cc2s1 [Riluzole]	0.67
COc1cc2c(cc1OC)C(=O)C(CC1CCN(Cc3ccccc3)CC1)C2 (stereo not given) [Donepezil]	-0.14
CCCc1cc(C(N)=S)ccn1 [Protionamide]	-0.03
COc1ccnc(C[S+]([O-])c2nc3cc(OC(F)F)ccc3[nH]2)c1OC (stereo not given) [Pantoprazole]	0.09
COC(=O)C1=C(C)NC(C)=C(C(=O)OC(C)C)C1c1cccc2nonc12 (stereo not given) [Isradipine]	-0.7
CC1(C)S[C@@H]2[C@H](NC(=O)[C@H](NC(=O)N3CCN(S(C)(=O)=O)C3=O)c3ccccc3)C(=O)N2[C@H]1C(=O)O [Mezlocillin Sodium]	-0.19
COc1ccc2cc3[n+](cc2c1OC)CCc1cc2c(cc1-3)OCO2 [Berberine chloride]	-0.32
C#CCN(C)Cc1ccccc1 [Pargyline hydrochloride]	-0.13
CN(C)[C@@H](CCOc1cccc2ccccc12)c1ccccc1 [Dapoxetine HCl]	-0.47
CCn1cc(C(=O)O)c(=O)c2cc(F)c(N3CCNCC3)nc21 [Enoxacin Sesquihydrate]	-0.85
Cc1ccc(O)c([C@H](CCN(C(C)C)C(C)C)c2ccccc2)c1 [Tolterodine tartrate]	-0.01

SMILES	z-score of subpopulation abundance
CCS(=O)(=O)CCn1c([N+](=O)[O-])cnc1C [Tinidazole]	-1.15
O=C(O)c1cn(-c2ccc(F)cc2)c2cc(N3CCNCC3)c(F)cc2c1=O [Sarafloxacin HCl]	-0.84
COc1cc([C@@H]2c3cc4c(cc3[C@@H](O[C@@H]3O[C@@H]5CO[C@@H](c6cccs6)O[C@H]5[C@H](O)[C@H]3O)[C@H]3COC(=O)[C@H]23)OCO4)cc(OC)c1O [Teniposide]	1
CCN(CC)CCNC(=O)c1cc(S(C)(=O)=O)ccc1OC [Tiapride Hydrochloride]	3.15
CCCCCCCCOc1ccccc1C(=O)Nc1ccc(C(=O)OCC[N+](C)(CC)CC)cc1 [Otilonium Bromide]	9.05
CCCNCC(O)COc1ccccc1C(=O)CCc1ccccc1 (stereo not given) [Propafenone HCl]	-0.63
CC[C@@H]([C@H](C)O)n1ncn(-c2ccc(N3CCN(c4ccc(OC[C@@H]5CO[C@@](Cn6cncn6)(c6ccc(F)cc6F)C5)cc4)CC3)cc2)c1=O [Posaconazole]	14.9
Cc1cccc(N(C)C(=S)Oc2ccc3ccccc3c2)c1 [Tolnaftate]	-0.75
CNCCCC1c2ccccc2C=Cc2ccccc21 [Protriptyline hydrochloride]	-0.07
O=c1cc(-c2ccc(O)c(O)c2)oc2cc(O)cc(O)c12 [Luteolin]	-0.56
CCCCCC(=O)O[C@]1(C(C)=O)CC[C@H]2[C@@H]3CCC4=CC(=O)CC[C@]4(C)[C@H]3CC[C@@]21C [Hydroxyprogesterone caproate]	0.65
Cc1c(Nc2ncccc2C(=O)O)cccc1C(F)(F)F [Flunixin Meglumin]	-0.58
Nc1cc(C(Cl)=C(Cl)Cl)c(S(N)(=O)=O)cc1S(N)(=O)=O [Clorsulon]	0.02
CN1CCOC(c2ccccc2)c2ccccc2C1 (stereo not given) [Nefopam HCl]	-0.41
Nc1ccc(S(=O)(=O)NC(=O)c2ccccc2)cc1 [Sulfabenzamide]	0.11
CC(=O)Oc1ccc(C(=C2CCCCC2)c2ccc(OC(C)=O)cc2)cc1 [Cyclofenil]	0.41
COc1cccc2c1C(=O)c1c(O)c3c(c(O)c1C2=O)CC(O)(C(=O)CO)CC3OC1CC(N)C(O)C(C)O1 (stereo not given) [Doxorubicin (Adriamycin) HCl]	2.16
CCCCCOc1ccccc1/C(=C\SC)n1ccnc1 [Neticonazole Hydrochloride]	23.8
Clc1ccc(C(Cn2ccnc2)OCc2c(Cl)cccc2Cl)c(Cl)c1 (stereo not given) [Isoconazole nitrate]	13.3
CCOC(=O)c1ccc(N)cc1 [Benzocaine hydrochloride]	-0.46
